Source: PubChem (National Center for Advancing Translational Sciences (NCATS))
PNC assembly inh: blocks assembly of the perinucleolar compartment; activity change (PNC), negative = inhibition, % at 10 µM; PC3M PTB-GFP, PNC prevalence imaging, 16 h; hits give low values; actives 3.1% (n = 140,000);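 active = readout at or below -70, meaning at least 70% loss of cells showing the perinucleolar compartment, a nuclear body marking cancer cells; inconclusive = readout between -30 and a set limit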;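 also: plate controls were DMSO wells for no effect and camptothecin positive control wells for full effect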
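Read-out is percentage of cells bearing a perinucleolar compartment, from automated 20x imaging of fixed, Hoechst-stained PC3M PTB-GFP cells. Cells were seeded 4 h, then exposed 16 h to compound (23 nl of library stock) in duplicate plates.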
HPGD inh: HPGD (human) dehydrogenase inhibition; purified HPGD, NADH fluorescence kinetic, PGE2 substrate; Potency, µM, inactives show at the top dose activity change, negative = inhibition, most hits filed as inhibitors; actives 4.3% (n = 150,000); AID 894; also: potency is read from the fitted curve at half-maximal effect
Target sequence (P15428 whole entry, looked up): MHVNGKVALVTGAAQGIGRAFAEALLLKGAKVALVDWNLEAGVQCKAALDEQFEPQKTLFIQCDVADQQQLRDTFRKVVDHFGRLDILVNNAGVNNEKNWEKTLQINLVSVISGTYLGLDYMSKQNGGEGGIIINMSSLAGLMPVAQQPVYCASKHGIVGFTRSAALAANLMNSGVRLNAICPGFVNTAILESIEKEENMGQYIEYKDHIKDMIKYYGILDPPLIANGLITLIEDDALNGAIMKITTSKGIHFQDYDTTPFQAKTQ
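20 nM HPGD preincubated 15 min at room temperature with compound in 50 mM Tris-HCl pH 8, 0.01% Tween 20. Started with 1 mM NAD+ and 30 uM prostaglandin E2; NADH fluorescence (360/450 nm) read 5 times over 30-s intervals, last minus first.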
JMJD2E inh: JMJD2E (human) inhibition; JMJD2E catalytic domain, FDH-coupled NADH fluorescence (FDH is formaldehyde dehydrogenase); actives 1.6% (n = 230,000); AID 2147; Potency, µM (titrated, usually from 57.1 µM), for the others: at the top dose activity change, negative = inhibition, most hits filed as inhibitors;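 also: potency is read from the fitted curve at half-maximal effect; 0% = wells with enzyme and -100% = buffer wells without enzyme; nearly all actives have a fitted effect of over 50% in size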
Target sequence (B2RXH2 1-337 limits assumed): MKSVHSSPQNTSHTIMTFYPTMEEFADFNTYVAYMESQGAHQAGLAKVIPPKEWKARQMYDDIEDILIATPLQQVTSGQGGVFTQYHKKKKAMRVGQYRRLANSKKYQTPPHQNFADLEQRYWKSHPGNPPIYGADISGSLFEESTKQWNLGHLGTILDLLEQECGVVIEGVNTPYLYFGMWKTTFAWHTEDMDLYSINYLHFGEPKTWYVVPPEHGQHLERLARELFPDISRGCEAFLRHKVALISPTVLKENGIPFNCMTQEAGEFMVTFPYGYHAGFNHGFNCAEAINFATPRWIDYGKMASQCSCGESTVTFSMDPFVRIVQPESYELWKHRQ
ALDH1A1 inh: blocks purified human ALDH1A1 activity; Purified ALDH1A1, NADH fluorescence, propionaldehyde substrate; Potency, µM (doses to about 75.3 µM), inactives show at the top dose activity, negative = inhibition, usual class: inhibitors; actives 7.3% (n = 220,000); AID 1030;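 also: potency is read from the fitted curve at half-maximal effect; plate controls were no enzyme wells and a reference inhibitor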
Numbers without * were called inactive; u = inconclusive; x = no result given; [ ] = another dose, or the depositor's remark. A selection: hits, their analogues and other compounds. The true share with any hit is near 11%. Unless noted, calls follow the shape of the dose curve; as a rule, active = well fitted inhibition curve with a large enough effect (not every such curve was filed as active); inconclusive = small, poorly fitted or top-dose-only effect, or another doubt; inactive = no such curve, though single readings can be large or run the other way. Unless noted, % is scaled to controls: 0 for no effect and ±100 for the full control effect.

SMILES	PNC assembly inh	HPGD inh	JMJD2E inh	ALDH1A1 inh
CCn1c([N+](=O)[O-])nc2c1c(=O)[nH]c(=O)n2C	x	x	-10%	16µM*
CC1NC2(C(=O)N(Cc3ccccc3)c3ccccc32)C2C(=O)N(c3ccccc3)C(=O)C12 (centres undefined)	-21	-15%	3%	14µM*
O=C(NC(=S)Nc1cc(Cl)ccc1N1CCOCC1)c1ccc(-c2cccc(Cl)c2)o1	u	-7%	-6%	1%
C=C1c2ccccc2O[C@H](C(=O)OCC)[C@@H]1CC(C)(C)c1ccccc1	x	-14%	x	-15%
Cc1cc(NS(=O)(=O)c2ccc(Nc3nc(-c4ccc(O)cc4)cs3)cc2)no1	u	20µM*	6%	u
COc1cc(/C=N/NC(=O)c2ccc(COc3cc(C)ccc3C(C)C)cc2)cc(OC)c1O	-1	-26%	-4%	-3%
O=C(CCCc1nc2ccccc2s1)NCc1ccccc1F	3	32µM*	4%	u
Cc1ccc(NC(=O)COc2ncnc3cc([N+](=O)[O-])ccc23)cc1S(=O)(=O)N1CCOCC1	x	x	-2%	u
CCOC(=O)C1CCCN(C(=O)c2cn(CC)c3ccc(S(=O)(=O)N4CCCC4)cc3c2=O)C1 (centres undefined)	20	-6%	1%	u
Cc1ccc(OCCN2C(=O)c3ccccc3C2=O)c(C)c1	22	22µM*	3%	5%
CCCN1C(=O)C(O)(C2CC(=O)CC(C)(C)O2)c2ccccc21 (centres undefined)	29	-1%	0%	0.79µM*
COc1ccc(NC(=O)/C=C/c2ccccc2)c([N+](=O)[O-])c1	-82*	-1%	-1%	8%
FC(F)(F)c1ccccc1-c1nccc(N2CCNCC2)n1	x	x	x	15%
COc1ccccc1C1/C(=C(/O)c2ccc(C)cc2)C(=O)C(=O)N1CCN1CCOCC1 (centres undefined)	u	0%	-17%	u
Oc1c(C(Nc2cccc(C(F)(F)F)c2)c2ccncc2)ccc2cccnc12 (centres undefined)	x	x	u	18µM*
Cc1ccc(Cl)cc1NC(=O)c1cc2ccccc2cc1O	x	x	22µM*	7%
O=C(CCSCc1cccc(Cl)c1)NCCc1ccccc1	29	8.9µM*	-1%	u
CC(C)(C)c1[nH]c2ccccc2c1/C=N/O	7	2µM*	-3%	10%
C=CCn1c(C)csc1=Nc1ccc(C(=O)O)cc1	x	x	-16%	0%
CCC(CC)n1[nH]c(=O)c2c(C)cc(C)nc21	-82*	-6%	-4%	-9%
COc1ccc(NCc2cc3ccccc3[nH]c2=O)cc1	u	x	u	7.9µM*
COc1ccc(OC)c(CC(NC(C)=O)C(=O)NC2CCN(c3nc(C)cc(C)c3C#N)CC2)c1 (centres undefined)	5	-25%	-11%	-6%
C=CCN1C=C2C(=O)C(C)(OC(=O)CCC(=O)OC)C(=O)C(Br)=C2C=C1c1ccc(OC)cc1 (centres undefined)	x	-10%	7.9µM*	u
O=C(/C=C/c1ccco1)Oc1cc(Br)cc(/C=N/NC(=O)c2ccccc2O)c1	0	u	25µM*	2%
COc1ccc(C[N+](C)(C)N)cc1OC	x	-3%	x	-3%[13.5 µM]
SMILES	PNC assembly inh	HPGD inh	JMJD2E inh	ALDH1A1 inh
CC(C(=O)Nc1cccnc1)N1C(=O)c2ccccc2C1=O (centres undefined)	u	0%	4%	14%
CC(=O)C1=C(C)NC(SCC(=O)c2ccc(Cl)cc2)=C(C#N)C1c1ccco1 (centres undefined)	29	32µM*	-11%	20µM*
O=C(NCCC1=CCCCC1)C1CCN(S(=O)(=O)N2CCCC2)CC1	x	x	-5%	u
COCCN(C(=O)Cc1cccs1)C(C(=O)NCc1ccc(OC)cc1)c1ccc(C)cc1 (centres undefined)	8	-27%	-2%	2µM*
Cc1cc(NS(=O)(=O)c2ccc(NS(=O)(=O)c3ccc(CC(C)C)cc3)cc2)nc(C)n1	x	x	u	32µM*
COc1ccccc1C(=O)NC(=S)Nc1ccc(NC(=O)c2ccco2)cc1	x	x	-7%	13µM*
Cc1cccc(OCC(=O)N/N=C/CC(C)c2ccccc2)c1C (centres undefined)	36	-9%	-10%	-5%
COC(=O)c1ccc(S(=O)(=O)NCCSc2nnc3c4ccccc4n(C)c3n2)cc1	16	u	5%	16µM*
CCOCCn1cnc2sc(C(=O)Nc3nc(C)c(C(=O)OCC)s3)c(C)c2c1=O	-82*	-11%	8%	1%
CC(C)(C)NC(=O)NC(=O)COC(=O)c1ccc(OC(F)(F)F)cc1	31	u	1%	-4%
N#CCc1c(C#N)c(N)nc(N2CCCC(O)C2)c1C#N (centres undefined)	x	x	u	3.5µM*
CCC1=C(OC(=O)N(CC)CC)N2C(=O)OC(=NCCOC)[C@]2(C)[C@H]2C1=CC[C@H]1C(=O)N(CC(=O)OC)C(=O)[C@H]12	x	-15%	2%	28µM*
CC(C)(N=NC(C)(C)C1=NCCN1)C1=NCCN1	x	-12%	x	0%[13.5 µM]
Brc1cc2c(cc1C1Nc3ccccc3C3C=CCC31)OCO2 (centres undefined)	u	-16%	-10%	4%
O=C(NC(=S)Nc1ccc(N2CCOCC2)cc1)c1ccco1	-3	22µM*	10%	u
Cc1cc(C)cc(NC(=S)/C(=C(\[O-])c2ccc(Cl)cc2Cl)[n+]2ccc(C(C)(C)C)cc2)c1	x	x	-4%	x
O=C(CN1CCN(c2ccccc2O)CC1)Nc1cccnc1Cl	x	x	-6%	-9%
CCN(C(=O)CN1CCN(S(=O)(=O)c2ccccc2C(F)(F)F)CC1)c1c(N)n(Cc2ccccc2)c(=O)[nH]c1=O	3	-4%	6%	11%
Cc1nc(Nc2c(Cl)cccc2Cl)sc1C(=O)Nc1ccccc1	34	-2%	-4%	14µM*
O=C(CCCn1c(=O)[nH]c2ccccc2c1=O)NC1CCCCCC1	37	u	1%	u
Cc1c2cc(O)c(=O)cc-2oc2cc(O)c(O)cc12	-3	u	u	u
CC(Sc1ccccn1)C(=O)Nc1ccccc1 (centres undefined)	u	28µM*	9%	-2%
O=C(CSc1ccc2ccccc2c1)Nc1ccc(S(=O)(=O)Nc2nccs2)cc1	u	-22%	0%	u
Cc1cc([N+](=O)[O-])nn1CC(=O)NCc1nc2ccccc2[nH]1	x	x	-4%	2%
O=C(c1ccc(N2CCOCC2)cc1)c1cccs1	u	13µM*	-1%	u
SMILES	PNC assembly inh	HPGD inh	JMJD2E inh	ALDH1A1 inh
COCCc1ccc(OC[C@H](O)CNC(C)C)cc1	x	-7%	2%[25.5 µM]	4%[20.9 µM]
COc1ccc(C2=NO[C@@H]3C(=O)N(c4ccc(C)cc4C)C(=O)[C@H]23)cc1OC	12	-13%	4%	22µM*
Fc1ccc(N/N=C2/CCSc3sccc32)c(F)c1	x	x	u	19µM*
Cc1ccc(NC(=O)COc2ccccc2C=O)cc1Cl	x	x	3%	-4%
CCC1(c2ccc(F)cc2)NC(=O)N(CC(=O)Nc2ccc(C)c(S(=O)(=O)N3CCOCC3)c2)C1=O (centres undefined)	x	x	-7%	-10%
Cc1sc2nc(N3CCOCC3)[nH]c(=O)c2c1-c1ccccc1	u	-16%	2%	1%
